Hits are enriched below; roughly 9.4% of the tested compounds scored in any of these assays.
Pf growth 48h: P. falciparum growth inhibition at 48 hours (one generation); Potency, µM (titrated, usually from 28.7 µM), inactives show at the highest dose activity change, negative = inhibition, most hits filed as inhibitors; P. falciparum luciferase growth in erythrocytes, 48 h; AID 504832; 5.9% of 310,000 active; also: % is scaled to controls: 0 for no effect and ±100 for the full control effect
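Firefly luciferase activity from engineered P. falciparum reports growth; inhibitors lower the luminescent signal. Cultures contained 2% hematocrit erythrocytes at 0.1% final parasitemia.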
AMA1 RON2 block: AMA1-RON2 (P. falciparum) interaction inhibition. AlphaScreen AMA1-biotinylated RON2 peptide binding. Potency, µM (highest dose often 58.2 µM), for the others: at the highest dose activity change, negative = inhibition, most hits filed as inhibitors. 0.2% of 360,000 active. AID 720542;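 also: 0% = vehicle wells and -100% = peptide control; nearly all actives have a fitted effect of over 45% in size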
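AMA1 (3D7) with his tag at 25 nM final met compounds first, then biotinylated RON2 peptide at 25 nM; detection used donor plus acceptor beads, 10 µg/mL apiece, read by AlphaScreen after 30 min at room temperature.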
Pf growth 96h: P. falciparum growth inhibition at 96 hours | AID 504834 | Potency, µM (doses to about 28.7 µM), inactives show top-dose activity change, negative = inhibition, hits mostly inhibitors | 6.9% of 320,000 active | P. falciparum luciferase reporter growth, 96 h; also: % is scaled to controls: 0 for no effect and ±100 for the full control effect
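Readout is luminescence from an integrated firefly luciferase in P. falciparum. Red cells, 2% hematocrit and 0.05% parasitemia final, were cultured with compound through two parasite generations (96 hours) at 37 C, 5% CO2.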
SARS PLP yeast: SARS-CoV PLP inhibition in yeast | S. cerevisiae expressing SARS-CoV PLpro, growth rescue | Potency, µM (doses to about 32.9 µM), for inactives: top-dose activity, positive = growth rescue, usual class: activators | 0.19% of 330,000 active | AID 485353; calls by dose curve; also: 0% is about no effect; nearly all actives have a fitted effect of over 55% in size
Active calls of the source: *; [ ] = dose if it differs, or a comment. Unless noted, calls follow the shape of the dose curve; as a rule, active = well fitted curve in the direction sought with a large enough effect; inconclusive = small, poorly fitted or top-dose-only effect, or another doubt; inactive = no such curve, though single readings can be large; an effect the other way counts as inactive or inconclusive. Potency is read from the fitted curve at half-maximal effect.

What do the screens show for `O=C(Nc1ccc(-c2nc3ccccc3s2)cc1)c1cc(-n2cnnc2)ccc1Cl`?
Pf growth 48h: 9.3µM*; AMA1 RON2 block: 10%; Pf growth 96h: 7.4µM*; SARS PLP yeast: 9%

What do the screens show for `Cc1nn(Cc2ccccc2)c(C)c1NC(=O)c1cc2nc(-c3ccco3)cc(C(F)(F)F)n2n1`?
Pf growth 48h: 12µM*; AMA1 RON2 block: 8%; Pf growth 96h: -10%[5.75 µM]; SARS PLP yeast: -5%

How did COc1cccc(C(=O)OCC(=O)Nc2ccc3c(c2)OCCO3)c1 do in these assays?
AMA1 RON2 block: -2%; SARS PLP yeast: 8%

How did N/C(=N\c1nc2c(c(=O)[nH]1)CCC2)Nc1ccccc1C(F)(F)F do in these assays?
Pf growth 48h: -1%; AMA1 RON2 block: 25%; Pf growth 96h: -24%; SARS PLP yeast: 3%

Results for O=C(NCC(c1ccco1)N1CCCC1)c1cc2cc(Cl)ccc2o1 (stereo not drawn) ?
Pf growth 48h: inconclusive; AMA1 RON2 block: -6%[11.6 µM]; Pf growth 96h: 9.3µM*; SARS PLP yeast: -19%

Results for C=CCn1c(SCC2=C(C(=O)OCC)C(C)NC(=O)N2)nnc1C1CCCCC1 (stereo not drawn) ?
Pf growth 48h: 12µM*; AMA1 RON2 block: 31%; Pf growth 96h: 3%; SARS PLP yeast: 6%

Results for COc1cc(/C=C2\COC/C(=C\c3cc(OC)c(OC)c(OC)c3)C2=O)cc(OC)c1OC ?
Pf growth 48h: 0.37µM*; AMA1 RON2 block: -19%; Pf growth 96h: 0.83µM*; SARS PLP yeast: 1%

Results for Cc1ccc(C)c(-n2c(CNC(=O)c3ccco3)nnc2SCC(=O)Nc2nnc(C)s2)c1 ?
AMA1 RON2 block: -1%; Pf growth 96h: 26%; SARS PLP yeast: -3%

How did O=C(Cc1ccc(Br)cc1)Nc1ccccc1N1CCCC1 do in these assays?
Pf growth 48h: inconclusive; AMA1 RON2 block: -13%; Pf growth 96h: inconclusive; SARS PLP yeast: -6%

How did CC(NC(=O)/C=C/c1ccco1)c1nc2ccccc2n1Cc1ccccc1F (stereo not drawn) do in these assays?
Pf growth 48h: inconclusive; AMA1 RON2 block: 0%; Pf growth 96h: 10µM*; SARS PLP yeast: 1%

What do the screens show for `O=C(CN1CCN(c2ccc([N+](=O)[O-])cc2)CC1)Nc1nccs1`?
Pf growth 48h: 4%; AMA1 RON2 block: -8%; Pf growth 96h: 15%; SARS PLP yeast: 5%

What do the screens show for `C/C(=N/NC(=O)c1ccc(Br)o1)C(C)C`?
Pf growth 48h: 10%; AMA1 RON2 block: 27%; Pf growth 96h: inconclusive; SARS PLP yeast: -6%

What do the screens show for `Cc1ccn(CC(=O)N2CCCC(Nc3ccc(F)c(F)c3)C2)n1` (stereo not drawn)?
Pf growth 48h: inconclusive; AMA1 RON2 block: 11%; Pf growth 96h: 2%; SARS PLP yeast: 5%

Results for COc1ccc(-c2cnnn2-c2ccc(NC(=O)c3ccc(S(=O)(=O)N4CCCCC4)cc3)cc2)cc1OC ?
Pf growth 48h: 4.1µM*; AMA1 RON2 block: -12%; Pf growth 96h: 1.5µM*; SARS PLP yeast: 10%

What do the screens show for `O=C(Nc1ccc(C(O)(C(F)(F)F)C(F)(F)F)cc1)c1ccc(Cl)c([N+](=O)[O-])c1`?
Pf growth 48h: 12µM*; AMA1 RON2 block: 12%[11.6 µM]; Pf growth 96h: 10µM*

Results for CCC(c1nc2ccccc2[nH]1)N(Cc1cccnc1)C(=O)c1cc(-c2ccccc2)on1 (stereo not drawn) ?
AMA1 RON2 block: 10%

Results for CCN1c2ccccc2NC2C1C(C(C)=O)C(=O)N2c1ccc(Cl)cc1 (stereo not drawn) ?
Pf growth 48h: 13µM*; AMA1 RON2 block: -12%; Pf growth 96h: -102%; SARS PLP yeast: -12%

What do the screens show for `COc1ccc(CN(C(=O)c2snc(C(N)=O)c2N)C(C(=O)NC(C)(C)C)c2ccco2)cc1` (stereo not drawn)?
Pf growth 48h: inconclusive; AMA1 RON2 block: -12%; Pf growth 96h: 9.3µM*; SARS PLP yeast: -4%

Results for Cc1ccc(C)n1NC(=O)c1ccccc1 ?
Pf growth 48h: 4%; AMA1 RON2 block: -13%; Pf growth 96h: inconclusive; SARS PLP yeast: -1%

What do the screens show for `CCCCCCc1cc2cc(C(=O)OCC)c(=O)oc2cc1O`?
Pf growth 48h: 1.7µM*; AMA1 RON2 block: 21%; Pf growth 96h: 1.5µM*; SARS PLP yeast: 1%

What do the screens show for `O=C(Nc1ccc2[nH]c(=O)[nH]c2c1)c1c(F)c(F)c(F)c(F)c1F`?
Pf growth 48h: 18%; AMA1 RON2 block: -5%; Pf growth 96h: inconclusive; SARS PLP yeast: -1%

Results for COc1ccc(C(=O)Nc2nc3ccc(S(C)(=O)=O)cc3s2)cc1OC ?
Pf growth 48h: 15%; AMA1 RON2 block: -1%; Pf growth 96h: 5.9µM*; SARS PLP yeast: 0%

Results for CCOc1ccccc1NC(=O)c1cnccn1 ?
Pf growth 48h: inconclusive; AMA1 RON2 block: 3%; Pf growth 96h: 12µM*; SARS PLP yeast: inconclusive

What do the screens show for `COc1ccccc1C(CNC(=O)c1ccc(OCc2c(C)noc2C)cc1)N1CCCC1` (stereo not drawn)?
Pf growth 48h: 10µM*; AMA1 RON2 block: 3%; Pf growth 96h: 10µM*; SARS PLP yeast: 0%

What do the screens show for `Cc1cccc2cn[nH]c12`?
Pf growth 48h: 15%; AMA1 RON2 block: -6%; Pf growth 96h: inconclusive; SARS PLP yeast: 0%

How did Cc1onc(-c2ccccc2)c1C(=O)O/N=C(\N)c1ccc([N+](=O)[O-])o1 do in these assays?
Pf growth 48h: inconclusive; AMA1 RON2 block: -21%; Pf growth 96h: 12µM*; SARS PLP yeast: -3%

What do the screens show for `CC(C)(C)NCCOCCOc1ccccc1-c1ccccc1`?
Pf growth 48h: inconclusive; AMA1 RON2 block: -1%; Pf growth 96h: 3.7µM*; SARS PLP yeast: -1%

How did CCOc1ccc(-c2c(C(=O)N/N=C/c3ccc(OC(C)C)cc3)nnn2-c2nonc2N)cc1 do in these assays?
Pf growth 48h: inconclusive; AMA1 RON2 block: 2%; Pf growth 96h: inconclusive; SARS PLP yeast: 21%

How did CCc1ccc(CN2CCN(S(=O)(=O)Cc3ccccc3)CC2)cc1 do in these assays?
Pf growth 48h: 1%; AMA1 RON2 block: -23%; Pf growth 96h: 3.3µM*; SARS PLP yeast: 5%

Results for CCCN(C(=O)Cc1coc2cc(C)c(C)cc12)c1c(N)n(Cc2ccccc2)c(=O)[nH]c1=O ?
Pf growth 48h: inconclusive; AMA1 RON2 block: -4%; Pf growth 96h: inconclusive; SARS PLP yeast: 0%

Results for COc1ccc(OC)c2[nH]c(=O)c(CCNC(=O)C3CCCCC3)cc12 ?
Pf growth 48h: -18%; AMA1 RON2 block: 3%; Pf growth 96h: 3%; SARS PLP yeast: -7%

How did Fc1ccc(-c2nnn3c2nc(NCc2ccccc2)c2ccccc23)cc1 do in these assays?
Pf growth 48h: 13%; AMA1 RON2 block: -1%; Pf growth 96h: 13%; SARS PLP yeast: -1%

Results for CCCS(=O)(=O)NC(=O)C1(C)CCN(C(=O)Cc2ccc(OC)c(OC)c2)C1 (stereo not drawn) ?
AMA1 RON2 block: 3%

Results for CC(=O)c1ccc(N2CCN(CC(O)COC(c3ccccc3)c3ccccc3C)CC2)cc1 (stereo not drawn) ?
Pf growth 48h: 10µM*; AMA1 RON2 block: inconclusive; Pf growth 96h: inconclusive; SARS PLP yeast: 0%
